Source: PubChem BioAssay (EPA / NIEHS)
Inconclusive results are not listed. Active and inactive are the calls of the source. How the source made its calls, unless noted: active means hit-call score of the fitted dose curve at least 0.9, where 1 is the maximum; inactive means score below 0.9.

What was measured:
[1] = IUF_NPC1b_proliferation_BrdU_72hr: Leibniz Research Institute for Environmental Medicine (IUF) 72-hour Neural Progenitor Cell Bromodeoxyuridine (BrdU) Proliferation Assay (NPC1b) (AID 2284207)
How it was run: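 hNPC spheres (primary, GW 16-19 fetal cortex), single sphere/well, EGF+FGF medium; 72 h compound, no renewal; BrdU pulse last 16 h; luminescent ELISA; activity vs DMSO baseline; growth-factor withdrawal as positive control.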

[2] = IUF_NPC1a_proliferation_area_72hr: Leibniz Research Institute for Environmental Medicine (IUF) 72-hour Neural Progenitor Cell Proliferation Area Assay (NPC1a) (AID 2284208)
How it was run: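 Proliferation is scored as sphere area gain in primary human fetal neural progenitors treated for 72 h in EGF/FGF-containing medium. Viability, LDH and BrdU readouts come from the same wells.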

[3] = IUF_NPC1_viability_72hr: Viability Assessment at 72 hours in the Leibniz Research Institute for Environmental Medicine (IUF) Neural Progenitor Cell Proliferation Assay (NPC1) (AID 2284209)
How it was run: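 Each well receives one 0.3 mm progenitor sphere from fetal brain cortex; test chemical is added at plating and left three days. Viability comes from alamar blue fluorescence, multiplexed with LDH and BrdU readouts in the same well.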

[4] = CCTE_Mundy_HCI_Cortical_Synap_Neur_Matur_NeuriteSpotCountPerNeuriteLength: CCTE's Synaptogenesis and Neurite Maturation Assay in rat cortical cells for Neurite Spot Count per Neurite Length, Mundy Lab (AID 2284210)
How it was run: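 Rat primary cortical cultures, glia arrested with AraC at DIV 5, were dosed with media change at DIV 7 and fixed at DIV 12. Synaptophysin puncta per MAP2-labelled neurite length were quantified by high-content imaging versus DMSO.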

[5] = CCTE_Mundy_HCI_Cortical_Synap_Neur_Matur_BPCount: CCTE's Synaptogenesis and Neurite Maturation Assay in rat cortical cells for Branch Point Count, Mundy Lab (AID 2284211)
How it was run: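 Branch point number is quantified by automated imaging of fluorescently labelled neurites and synapses in rat primary cortical neurons exposed from DIV 7 to DIV 12. Activity is analysed relative to DMSO negative control.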

[6] = CCTE_Mundy_HCI_Cortical_NOG_NeuriteCount: CCTE's Neurite Outgrowth Assay in rat cortical cells for Neurite Count, Mundy Lab (AID 2284212);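 further: cells fixed about two days after chemical exposure began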
How it was run: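 Neurite number per cell from high-content imaging of betaIII-tubulin immunostaining, with Hoechst nuclear counterstain.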

[7] = CCTE_Mundy_HCI_Cortical_NOG_NeuriteLength: CCTE's Neurite Outgrowth Assay in rat cortical cells for Neurite Length, Mundy Lab (AID 2284213);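 further: neurites imaged about 48 to 50 h after chemical exposure began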
How it was run: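 Neurite length was read by high-content imaging of βIII-tubulin-labelled neurites in rat primary cortical cultures. Activity was fitted relative to DMSO.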

[8] = CCTE_Mundy_HCI_Cortical_Synap_Neur_Matur_NeuriteLength: CCTE's Synaptogenesis and Neurite Maturation Assay in rat cortical cells for Neurite Length, Mundy Lab (AID 2284214)
How it was run: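 Neurite length in rat primary cortical cultures is imaged after MAP2, synaptophysin and Hoechst staining. Dosing starts DIV 7, ending DIV 12; DMSO serves as negative control and baseline.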

[9] = CCTE_Mundy_HCI_Cortical_Synap_Neur_Matur_NeuriteSpotCountPerNeuron: CCTE's Synaptogenesis and Neurite Maturation Assay in rat cortical cells for Neurite Spot Count per Neuron Count, Mundy Lab (AID 2284215)
How it was run: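 Synapse density is scored as synaptophysin spots along neurites per neuron in fixed rat cortical neurons, measured at DIV 12 after chemical dosing at DIV 7. DMSO is the negative control and activity baseline.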

[10] = CCTE_Mundy_HCI_Cortical_Synap_Neur_Matur_SynapseCount: CCTE's Synaptogenesis and Neurite Maturation Assay in rat cortical cells for Synapse Count, Mundy Lab (AID 2284218)
How it was run: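 Synapse count per neuron is measured in rat cortical neurons exposed to chemicals between DIV 7 and DIV 12, with glial growth arrested by AraC at DIV 5. Synaptophysin and MAP2 staining is imaged automatically; activity is fitted relative to DMSO.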

[11] = CCTE_Mundy_HCI_hN2_NOG_NeuriteLength: CCTE's Neurite Outgrowth Assay in human hN2 cells for Neurite Length, Mundy Lab (AID 2284220; active means hit-call score of the fitted dose curve at least 0.9, where 1 is the maximum)
How it was run: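 Using βIII-tubulin immunofluorescence and Hoechst nuclear counterstain, this component quantifies neurite length in hNP1-derived neurons.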

[12] = CCTE_Mundy_HCI_hN2_NOG_NeuronCount: CCTE's Neurite Outgrowth Assay in human hN2 cells for Neuron Count, Mundy Lab (AID 2284221; active means hit-call score of the fitted dose curve at least 0.9, where 1 is the maximum)
How it was run: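 Read-out is the number of betaIII-tubulin-positive neurons imaged by automated high-content analysis, with DMSO as negative control.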

[13] = CCTE_Mundy_HCI_Cortical_Synap_Neur_Matur_NeuriteCount: CCTE's Synaptogenesis and Neurite Maturation Assay in rat cortical cells for Neurite Count, Mundy Lab (AID 2284222)
How it was run: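 Primary rat cortical cells were plated, treated with AraC at DIV 5, then exposed to chemicals from DIV 7 through DIV 12. After fixation and immunostaining for MAP2 and synaptophysin, imaging quantified neurites, with DMSO as the negative control.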

[14] = CCTE_Mundy_HCI_Cortical_Synap_Neur_Matur_CellBodySpotCount: CCTE's Synaptogenesis and Neurite Maturation Assay in rat cortical cells for Cell Body Spot Count, Mundy Lab (AID 2284223)
How it was run: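 Synapse number at neuronal cell bodies was quantified as synaptophysin puncta per neuron in rat cortical cultures exposed from DIV 7 to DIV 12. Values were normalised to DMSO.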

[15] = UKN2_HCS_IMR90_cell_viability: Viability Assessment in the University of Konstanz (UKN) Leist Lab Neural Crest Cell Migration Assay in human induced IMR90 Pluripotent Stem Cells (UKN2) (AID 2284233);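 further: viability of neural crest cells differentiated from IMR90 iPSC measured by calcein-AM fluorescence imaging; cells exposed to compound for 24 h after a 24 h migration phase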
How it was run: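 iPSC-derived (IMR90) neural crest cells seeded around silicone stoppers on PLO/laminin/fibronectin; after 24 h migration in N2-S with EGF/FGF, chemical added for 24 h. Calcein-AM/Hoechst stained 30 min, high-content imaged; bidirectional fit versus DMSO.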

[16] = CCTE_Mundy_HCI_Cortical_NOG_BPCount: CCTE's Neurite Outgrowth Assay in rat cortical cells for Branch Point Count, Mundy Lab (AID 2284237);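 further: branch points counted about two days after chemical exposure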
How it was run: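 Measured 50.33 h after dosing, this morphology endpoint uses rat primary cortical cultures labelled for betaIII-tubulin. Branch points are quantified by high-content imaging, with DMSO as negative control and baseline.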

[17] = CCTE_Mundy_HCI_hNP1_Casp3_7: CCTE's Caspase-Glo 3/7 Assay in human neuroprogenitor cells for Apoptosis, Mundy Lab (AID 2284240)
How it was run: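 Neuroepithelial-lineage stem cells from WA09 embryonic cells were treated with chemicals after 40–44 h of culture. Twenty-four hours later, caspase-3/7 activation was detected luminescently after a 30 min room-temperature reagent step, with DMSO as baseline.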

[18] = CCTE_Mundy_HCI_hNP1_CellTiter: CCTE's Cell Titer-Glo 2 Assay in human neuroprogenitor cells for Viability, Mundy Lab (AID 2284241; active means hit-call score of the fitted dose curve at least 0.9, where 1 is the maximum)
How it was run: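 Measures ATP content in human neural progenitors derived from WA09 embryonic cells. Read-out at 26.5 hours after dosing, with DMSO serving as the negative control and baseline.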

[19] = CCTE_Mundy_HCI_Cortical_Synap_Neur_Matur_NeuronCount: CCTE's Synaptogenesis and Neurite Maturation Assay in rat cortical cells for Neuron Count, Mundy Lab (AID 2284242; active means hit-call score of the fitted dose curve at least 0.9, where 1 is the maximum;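 further: neuron number from Hoechst nuclei and MAP2 staining by high-content imaging; hits reduce neuron count versus DMSO baseline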)
How it was run: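 Imaging-based neuron count in rat cortical cultures after chemical exposure from DIV 7 to DIV 12, with AraC added at DIV 5. Activity is fitted relative to DMSO.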

[20] = IUF_NPC2c_oligodendrocyte_migration_120hr: Leibniz Research Institute for Environmental Medicine (IUF) 120-hour Neural Progenitor Cell Migration Assay for Oligodendrocyte Migration (NPC2c) (AID 2284297);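 further: O4-positive oligodendrocyte migration distance divided by radial glia migration distance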
How it was run: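 Primary hNPC spheres migrating on extracellular matrix, exposed five days to a 7-point dilution series with solvent control. Oligodendrocyte migration was scored by high-content imaging of O4 immunostaining and expressed relative to radial glia distance.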

[21] = IUF_NPC2a_radial_glia_migration_120hr: Leibniz Research Institute for Environmental Medicine (IUF) 120-hour Neural Progenitor Cell Migration Assay for Radial Glia Migration (NPC2a) (AID 2284298)
How it was run: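 In this multiplexed test, fetal hNPC spheres migrate radially on poly-D-lysine/laminin in N2 medium (37C, 5% CO2, pH 7.2-7.6) under continuous compound exposure over five days. Migration is scored at 120 h from automated Hoechst nuclear imaging.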

[22] = IUF_NPC2a_radial_glia_migration_72hr: Leibniz Research Institute for Environmental Medicine (IUF) 72-hour Neural Progenitor Cell Migration Assay for Radial Glia Migration (NPC2a) (AID 2284299)
How it was run: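 Migration out of plated human neural progenitor spheres is scored at 72 h as the distance in um from the sphere core edge to the edge of the migration area. Values are the mean of four manual measurements per well, normalised to DMSO.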

[23] = IUF_NPC2b_neuronal_migration_120hr: Leibniz Research Institute for Environmental Medicine (IUF) 120-hour Neural Progenitor Cell Migration Assay for Neuron Migration (NPC2b) (AID 2284300)
How it was run: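 Neurons identified by TUBB3 immunostaining and Hoechst nuclei; migration distance measured automatically on fixed wells at 120 h, normalized to glia migration. Exposure spanned five days of differentiation in N2 medium, seven test concentrations.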

[24] = IUF_NPC3_neuronal_differentiation_120hr: Leibniz Research Institute for Environmental Medicine (IUF) 120-hour Neuronal Differentiation Assay (NPC3) (AID 2284301)
How it was run: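 Primary human fetal neural progenitor spheres (GW 16-19, 0.3 mm) plated on poly-D-lysine/laminin in N2 medium, exposed from day 0 for 120 h with half-medium refresh at day 3. TUBB3+ cells as percent of Hoechst nuclei in migration area; DMSO baseline.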

[25] = IUF_NPC4_neurite_length_120hr: Leibniz Research Institute for Environmental Medicine (IUF) 120-hour Neuronal Morphology Assay for Neurite Length (NPC4) (AID 2284302)
How it was run: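 Human fetal cortex (GW 16-19) neural progenitor spheres, 0.3 mm, were plated on poly-D-lysine/laminin in N2 differentiation medium and exposed from day 0 for 120 h, half-feeding at day 3. Mean TUBB3+ neurite length (µm) came from skeletonized images, relative to DMSO.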

[26] = IUF_NPC5_oligodendrocyte_differentiation_120hr: Leibniz Research Institute for Environmental Medicine (IUF) 120-hour Oligodendrocyte Differentiation Assay (NPC5) (AID 2284304; active means hit-call score of the fitted dose curve at least 0.9, where 1 is the maximum;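 further: primary human fetal neural progenitor spheres plated to migrate and differentiate; share of O4-positive cells among Hoechst nuclei found by CNN image analysis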)
How it was run: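 Human primary NPC neurospheres migrating and differentiating on laminin for 120 h under continuous compound exposure (serial dilution, solvent control). Endpoint: percent O4+ oligodendrocytes among Hoechst nuclei, detected by CNN image analysis, with DMSO as negative control.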

[27] = IUF_NPC4_neurite_area_120hr: Leibniz Research Institute for Environmental Medicine (IUF) 120-hour Neuronal Morphology Assay for Neurite Area (NPC4) (AID 2284305; active means hit-call score of the fitted dose curve at least 0.9, where 1 is the maximum)
How it was run: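 Human fetal cortex-derived neural progenitor spheres (0.3 mm, GW 16-19) plated on poly-D-lysine/laminin in N2 differentiation medium and exposed from day 0 for 120 h across 7 concentrations plus solvent control. Neurite area is mean pixel area per TUBB3-positive neuron via skeletonization, analysed relative to DMSO.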

[28] = IUF_NPC2-5_cytotoxicity_120hr: Cytotoxicity Assessment at 120 hours in the Leibniz Research Institute for Environmental Medicine (IUF) Neural Progenitor Cell Migration and Differentiation Assay (NPC2-5) (AID 2284307; active means hit-call score of the fitted dose curve at least 0.9, where 1 is the maximum)
How it was run: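 Fluorescence (RFU) from LDH-driven resazurin reduction in medium supernatants measured loss of membrane integrity after 120 h of compound exposure of differentiating primary human neural progenitor spheres on an extracellular matrix.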

[29] = IUF_NPC2-5_cell_number_120hr: Cell Number Assessment at 120 hours in the Leibniz Research Institute for Environmental Medicine (IUF) Neural Progenitor Cell Migration and Differentiation Assay (NPC2-5) (AID 2284308);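 further: count of Hoechst-stained nuclei in migration zone around plated human neural progenitor spheres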
How it was run: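 Cell number is taken as all Hoechst-positive nuclei detected in the area into which cells migrate out of the sphere, scored at 120 h and referenced to DMSO solvent control, which was kept at no more than 0.1%.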

[30] = IUF_NPC2-5_viability_120hr: Viability Assessment at 120 hours in the Leibniz Research Institute for Environmental Medicine (IUF) Neural Progenitor Cell Migration and Differentiation Assay (NPC2-5) (AID 2284312)
How it was run: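 Human fetal (GW 16-19) neural progenitor spheres of 0.3 mm were plated on poly-D-lysine/laminin in N2 differentiation medium and exposed from day 0 for 120 h, with half-medium refresh at day 3. Viability was read as alamar blue resazurin-to-resorufin fluorescence against DMSO.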

[31] = IUF_NPC1_cytotoxicity_72hr: Cytotoxicity Assessment at 72 hours in the Leibniz Research Institute for Environmental Medicine (IUF) Neural Progenitor Cell Proliferation Assay (NPC1) (AID 2284332; active means hit-call score of the fitted dose curve at least 0.9, where 1 is the maximum;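 further: rising LDH signal means more cytotoxicity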)
How it was run: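 hNPC spheres (fetal brain, gestational week 16-19) grown under proliferative EGF/FGF conditions, pH 7.2-7.6, were treated continuously for 72 h. Cytotoxicity came from LDH-coupled resazurin fluorescence in each well's supernatant.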

Measured: AC50

Brc1ccc(Oc2ccc(Br)cc2Br)c(Br)c1
inactive: [1] | [2] | [3] | [14] | [15] | [17] | [18] | [20] | [21] | [22] | [23] | [24] | [25] | [27] | [28] | [29] | [30] | [31]
active: [4] 4.11 µM | [5] 3.98 µM | [6] 23.6 µM | [7] 25.2 µM | [8] 4.59 µM | [9] 8.25 µM | [10] 8.79 µM | [11] 8.87 µM | [12] 4.6 µM | [13] 5.14 µM | [16] 25.6 µM | [19] 7.42 µM | [26] 10.4 µM
